# According to PubChem BioAssay AID588518 (NMMLSC, 2011):
# The campaign covered roughly 1,700 compounds. About 20 (1%) were called active. This excerpt belongs to a sample that is enriched for actives. Unmarked numbers belong to inactive results. Rule as the data show it: active = inhibition above about 26%; inactive = the rest.
# System: Candida albicans multidrug efflux pump MDR1 (expressed in S. cerevisiae AD1-8u)
# Assay: inhibitors of Candida albicans Mdr1 efflux, confirmation, flow cytometry, singleplex, Cherry Pick1 set (AID 588518);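 also: 0% = DMSO vehicle and 100% = reference inhibitor; higher means more Nile Red retained so more efflux inhibition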
# Conditions: S. cerevisiae AD/CaMDR1, Nile Red efflux, at 10 µM, hits give high values
row,SMILES,inhibition
1,Cc1ccc(/C=C(\C#N)C(=O)Nc2cccc3ncccc23)o1,-0.29%
2,Cc1nc2c(C(=O)NCc3ccc4c(c3)OCO4)c[nH]n2c(=O)c1Cc1ccccc1F,-0.28%
3,CCOc1ccc(C2/C(=C(/O)c3ccc4c(c3)CC(C)O4)C(=O)C(=O)N2CCCn2ccnc2)cc1 (stereo unspecified),0.05%
4,Cc1cc(C)cc(NC(=O)C(OC(=O)c2ccc(O)cc2)c2ccccc2)c1 (stereo unspecified),-0.15%
5,O=C(/C=C/c1c(Cl)cccc1Cl)NCc1ccccc1,0.02%
6,COc1cccc(-c2sc3ccc(OC)cc3c2-c2ccc(OCCN3CCCCC3)cc2)c1,20.7%
7,COc1ccc(/C=C(\C#N)c2c[nH]c3ccccc23)cc1,0.1%
8,C/C(N)=C(/C#N)C(=O)COC(=O)c1cc(-c2cccc(Br)c2)nc2ccccc12,-0.13%
9,CC1CCc2c(sc(NC(=O)c3ccc(Cn4cc(Br)cn4)o3)c2C(N)=O)C1 (stereo unspecified),-0.1%
10,COc1ccc(C(=O)C2CCCN(Cc3cccn3-c3ccccn3)C2)c(C)c1 (stereo unspecified),-0.17%
11,CCCc1nc(N2CCN(C)CC2)c2sc(=S)n(-c3ccccc3)c2n1,-0.01%
12,CC[n+]1cc(C)ccc1/C=C/c1ccc(N(C)C)cc1,10.7%
13,C[n+]1ccc(/C=C/c2c[nH]c3ccccc23)cc1,5.81%
14,CN1CCN(S(=O)(=O)c2ccc(NC(=S)NC(=O)C3CC3)cc2)CC1,-0.06%
15,Cc1nn(C)cc1N1C(=O)c2cccc3c(N)ccc(c23)C1=O,0.11%
16,Cc1ccc(Cn2nnc3c(=O)[nH]c(C4CCN(S(=O)(=O)/C=C/c5ccccc5)CC4)nc32)cc1,-0.18%
17,O=C(CSc1nnc(-c2cccnc2)n1Cc1ccco1)c1ccc(Cl)c(Cl)c1,0.13%
18,CN=C(c1ccccc1)c1c(C)cccc1C,-0.14%
19,CCc1ccc(NC(=O)Cn2ncn3c(cc4ccccc43)c2=O)cc1,-0.1%
20,CC(C)C(=O)N1CCC2(CC1)Oc1ccc(F)cc1C(=O)C21CC(c2ccccc2)=NO1 (stereo unspecified),45.9% (active)
21,Cc1ccc(Cn2c(C)nc3c(c2=O)c2nc4ccccc4nc2n3Cc2ccco2)cc1,0.02%
22,Cc1ccc(OCc2cc(C(=O)N(C)CCc3ccccc3)no2)cc1C,-0.03%
23,CCOC(=O)c1c(NC(=S)NC(=O)c2ccco2)sc2c1CCCC2,-0.19%
24,CCOc1ccc(/C=C2\SC(=S)N(NC(=O)c3ccncc3)C2=O)cc1OC,-0.14%
25,Cc1ccc2c(c1)NC(=O)[C@@]1(C)[C@@H](c3ccccc3)[C@H]3COc4ccc(Cl)cc4[C@@H]3N1C2=O,-0.01%
26,CCn1c(/C=C/c2ccc([N+](=O)[O-])o2)nc2ccccc2c1=O,1.88%

row,SMILES,inhibition
1,Cc1ccc(N=C2NC(=O)/C(=C/C=C/c3ccco3)S2)cc1C,0.12%
2,O=C(Cn1c(COc2ccccc2)nc2ccccc21)Nc1cc(Cl)c(Cl)cc1Cl,0.02%
3,Cc1ccc2[nH]c3c(=O)n(CC(=O)NCCc4ccc(Cl)cc4)ncc3c2c1,-0.13%
4,O=C(CN1C(=O)C2C3CCC(C3)C2C1=O)Oc1ccc2ccccc2c1 (stereo unspecified),0.12%
5,Cc1cccc(NC(=O)COc2ccccc2C)n1,-0.06%
6,CCCCOc1ccc(C(=O)NCC(=O)OCC(=O)c2c(N)n(C)c(=O)n(C)c2=O)cc1,-0.28%
7,C=CCC[C@@H](Cc1ccc(F)cc1)C(=O)OC[C@H](Cc1c[nH]c2ccccc12)NC(=O)[C@@H](CC=C)CC(=O)N(CCO)Cc1ccccc1,56.2% (active)
8,CCCCCC(=O)Nc1ccc(C(=O)N/N=C/c2ccc([N+](=O)[O-])cc2)cc1,-0.14%
9,COc1ccc(-c2sc3ccccc3c2-c2ccc(OCCN3CCOCC3)cc2)cc1,0.1%
10,COc1ccc(S(=O)(=O)N2CCOC2CNC(=O)C(=O)NCc2ccc(F)cc2)cc1 (stereo unspecified),0.32%
11,COc1ccc(C(=O)NC2CC(C)(C)Cc3c2cnn3-c2ccccc2)c(OC)c1 (stereo unspecified),-0.03%
12,CSCCC(NS(=O)(=O)c1ccc(C)cc1)C(=O)N1CCCC1 (stereo unspecified),-0.25%
13,COc1ccccc1CSc1ncc(-c2ccc([N+](=O)[O-])cc2)[nH]1,-0.17%
14,CC(/C=C/c1ccccc1)=N\NC(=O)C1CC1(C)c1ccccc1 (stereo unspecified),-0.16%
15,Cc1c(CCOC(=O)CC23CC4CC(CC(C)(C4)C2)C3)sc[n+]1Cc1ccc([N+](=O)[O-])cc1,-0.01%
16,COc1cccc(NC(=O)CN(C)C(=O)/C=C/c2cc(OC)ccc2OC)c1,-0.16%
17,COc1ccc(C(=O)NC(=S)Nc2ccc(N3CCCC3)cc2)cc1OC,-0.18%
18,COc1ccccc1NC(=O)C1CCCN1S(=O)(=O)c1ccc(Cl)cc1 (stereo unspecified),-0.11%
19,O=C(OCc1ccc(-c2ccccc2)cc1)c1cccc(O)c1,-0.19%
20,O=C(Cc1ccc(Br)cc1)N1CCN(c2ccccn2)CC1,-0.14%
21,O=C1NC(=O)C2C1C(c1ccc([N+](=O)[O-])cc1)=NN2Cc1ccccc1 (stereo unspecified),0.35%
22,CC(/C=N/NC(=O)c1cc(-c2ccc3ccccc3c2)n[nH]1)=C\c1ccco1,-0.25%
23,O=C(CNC(=O)c1ccc(-c2ccccc2)cc1)OCc1ccc(Cl)cc1,0.01%
24,O=C(CCCCCn1c(=O)[nH]c2ccccc2c1=O)NCCc1c[nH]c2ccccc12,-0.03%
25,Cc1csc(NC(=O)c2ccc(-c3ccc(Cl)cc3Cl)o2)n1,0.14%
26,CCNC(=O)c1c(O)c2cccc3c2n(c1=O)CC3,-0.2%

row,SMILES,inhibition
1,CSCCC(NC(=O)COc1ccccc1)C(=O)OCCOc1ccc(Br)cc1 (stereo unspecified),-0.39%
2,COc1ccc2[nH]c3c(C)c4cc[n+](C)cc4c(C)c3c2c1,0.07%
3,CC12CCC(C(=O)N(c3cccc(Cl)c3)C1=O)C2(C)C (stereo unspecified),-0.13%
4,O=S(=O)(c1ccccc1)N1CCc2ccccc21,0.11%
5,CCOc1ccc2nc(Cl)c(C3CC(c4ccccc4)=NN3C(=O)c3cccs3)cc2c1 (stereo unspecified),0%
6,Cc1oc2cc3oc(=O)ccc3cc2c1C,-0.03%
7,COc1ccccc1/C=C/C=N/n1c(-c2ccc(Cl)cc2Cl)n[nH]c1=S,0.32%
8,COc1ccc2sc(-c3ccccc3OC)c(-c3ccc(OCCN4CCCC4)cc3)c2c1,5.13%
9,Cc1cc(C(=O)Nc2ccc(C)c(S(=O)(=O)N3CCOCC3)c2)c2ccccc2n1,-0.31%
10,CCCCN1C(=O)/C(=C/C=C2/C=Cc3ccccc3N2CC)SC1=S,-0.28%
11,COc1ccc(NC(=S)N2CCc3cc(OC)c(OC)cc3C2)cc1,-0.21%
12,CN(C)S(=O)(=O)c1cc(C(=O)Nc2ccn(C)n2)c(Cl)cc1Cl,-0.29%
13,CCCc1nnc(SCC(=O)Nc2ccc(C(=O)OCC)cc2)o1,0.19%
14,Cc1nn(C)cc1C(=O)Nc1ccccc1Br,-0.15%
15,CCOC(=O)CNC(=O)CSc1nnnn1-c1cc(C)ccc1C,-0.31%
16,NNC(=O)COc1ccc(C2SCCS2)cc1,-0.31%
17,COc1ccc(C(=O)NC2CCCc3c2cnn3-c2cccc(C)c2C)c(OC)n1 (stereo unspecified),-0.16%
18,CCCCCCCCCCCCCCCC(=O)OC/C=C(C)/C=C/C=C(C)/C=C/C1=C(C)CCCC1(C)C,-0.1%
19,O=C(NCc1ccccc1)C(=O)NCC1OCCN1S(=O)(=O)c1ccc(Br)cc1 (stereo unspecified),-0.13%
20,O=C(Cc1ccccc1)NCC1OCCc2ccccc21 (stereo unspecified),-0.13%
21,CCOc1ccccc1/C=c1\sc2nc(-c3ccco3)nn2c1=O,0.22%
22,CCNc1c(NS(=O)(=O)c2ccc(C3CCCCC3)cc2)c(=O)oc2ccccc12,-0.16%
23,O=C(Nc1ccc(NC(=O)c2cccs2)cc1)c1ccc2ccccc2c1,0.05%
24,Cc1cc(/C=N/NC(=O)CC2(C)OCCO2)c(C)n1-c1ccc(Cl)c(Cl)c1,0.16%
